# Data from PubChem BioAssay AID686948 (National Center for Advancing Translational Sciences (NCATS), 2013).
# The source made the active and inactive calls. Calls follow the shape of the dose curve; as a rule, active = well fitted inhibition curve with a large enough effect; inactive = flat fitted curve, though single readings scatter.
# Target: Tyrosine-protein kinase Yes (Homo sapiens) (UniProt P07947)
# Assay: qHTS for small molecule inhibitors of Yes1 kinase: Confirmatory screen on the cherrypicks
# Details: Recombinant Yes1, ADP-Glo luminescence, poly(E4Y) substrate
# From the text: The Src family of non-receptor protein tyrosine kinases contains nine members, including Yes1, Src, Fyn, Lyn, and […]. These kinases have important roles in a variety of cellular functions, such as cell proliferation, survival, and differentiation. Src, the most well characterized member of this family, has been previously identified as a proto-oncogene. […] In melanoma, it has been shown that Yes1, and not other family members, such as Src, is functionally involved in the malignant phenotype. Additionally, a recent study examining the downregulation of Yes1 by shRNA found significant effects on cell survival/growth for basal-like and Her2-positive breast cancers. Despite the potential for Yes1 to be a target for the above-described cancers, there are very few reports on the identification of potent and selective inhibitors of Yes1 kinase. Antagonists of Yes1 would further elucidate Yes1 biology and help to confirm whether Yes1 is a viable target for therapeutic intervention in a variety of cancers. A compound that inhibits Yes1 could be important for the treatment of various cancers in which Yes1 is highly expressed and can also be used as a tool compound to help further elucidate Yes1 biology. To that end, we have developed a sensitive HTS biochemical assay for Yes1 activity. This assay was screened against several small compound libraries to look for modulators of activity. Inhibition is the desired output for this assay. NIH Molecular Libraries Probe Production Centers Network [MLPCN] NIH Chemical Genomics Center [NCGC] MLPCN Grant: MH084681
# Two microliter of Yes1 enzyme (columns 1-2, 5-48; Millipore, Billerica, MA) are dispensed into Greiner, white solid-bottom 1536-well assay plates; columns 3 and 4 receive buffer without Yes1 as a control for maximum inhibition. Compounds (23 nL) are then transferred via Kalypsys pin tool equipped with 1536-pin array (10 nL slotted pins, V&P Scientific, San Diego, CA). The library compounds are in columns 5-48 and columns 1-4 serve as controls with DMSO in columns 1, 3 and 4 and 10 mM 1:3 fold serial of dasatinib in column 2. Following addition of compound and a 20 minute incubation, 1 uL of substrate (ATP and poly-E4Y from Sigma-Aldrich, St. Louis, MO) is added, and the biochemical reaction is allowed to progress for 60 minutes at room temperature. The production of ADP is then quantified by the ADP-Glo Kit (Promega, Madison, WI). First, 2 uL of the first kit reagent is added, and the reaction is incubated for 45 minutes; then, 4 uL of the second kit reagent are added and the reaction is incubated for 30 minutes at which time the luminescence is read on a Viewlux plate reader (Perkin-Elmer, Waltham, MA). The final concentration of reagents in the reaction are 4 nM Yes1, 0.1 mM ATP, 100 uM EGTA, 10 mM MgCl2, 0.3 mg/mL poly(E4Y), 50 mM Tris pH 7.5, 1 mM DTT, 150 mM NaCl, 0.01% Brij-35, and 5% glycerol. Data are normalized to DMSO-treated control columns with (maximum signal) and without (minimum signal) enzyme.
# Chain of Tyrosine-protein kinase Yes (Homo sapiens) (P07947 whole entry, looked up): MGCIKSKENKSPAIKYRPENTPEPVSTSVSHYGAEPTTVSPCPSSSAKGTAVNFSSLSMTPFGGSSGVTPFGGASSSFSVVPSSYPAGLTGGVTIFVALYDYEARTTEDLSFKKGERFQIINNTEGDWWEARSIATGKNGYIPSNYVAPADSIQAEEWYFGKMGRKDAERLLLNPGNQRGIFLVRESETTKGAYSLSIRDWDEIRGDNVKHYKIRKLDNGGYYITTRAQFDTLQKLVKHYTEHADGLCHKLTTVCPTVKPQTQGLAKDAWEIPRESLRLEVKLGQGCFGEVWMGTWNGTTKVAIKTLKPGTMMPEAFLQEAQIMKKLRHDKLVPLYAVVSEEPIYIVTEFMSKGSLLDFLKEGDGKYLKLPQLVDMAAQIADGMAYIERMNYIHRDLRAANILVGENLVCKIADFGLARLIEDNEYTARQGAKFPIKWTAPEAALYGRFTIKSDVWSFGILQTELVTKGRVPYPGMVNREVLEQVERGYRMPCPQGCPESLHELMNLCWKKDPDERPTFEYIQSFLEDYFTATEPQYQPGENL
row,Compound,Potency
1,CC(NCc1ccc2c(c1)nc(NC(=O)c1ccc(-c3cn[nH]c3)s1)n2CC(C)(C)O)C(C)(C)C (stereo unspecified),1.7 nM (active)
2,Cc1ccc(C(=O)Nc2cccc(C(F)(F)F)c2)cc1-c1ccc2nc(NCCN3CCOCC3)ncc2c1,0.7 nM (active)
3,CC(C)Oc1cc(Nc2nc(N[C@@H](C)c3ccc(F)cn3)ncc2Cl)[nH]n1,39.1 nM (active)
4,NC(=O)Nc1cc(-c2ccc(CN3CCOCC3)c(F)c2)sc1C(=O)N[C@H]1CCCNC1,1.7 nM (active)
5,CCN(CC)CCOc1ccc(Nc2ncc3cc(-c4c(Cl)cccc4Cl)c(=O)n(C)c3n2)cc1,0.4 nM (active)
6,CN1CCC(CNc2ccc3ncc(-c4cccc(OC(F)(F)F)c4)n3n2)CC1,2770 nM (active)
